# Compound activity from PubChem BioAssay.
# Glioma ERSR ind – inducers of ER stress response in human glioma cells | Potency, µM, most hits filed as activators | U87-MG GRP78 promoter luciferase reporter, 16 h | actives 0.02% (n = 420,000); further: series mostly up to about 76 µM; nearly all actives have a fitted effect of over 35% in size
#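 Stably transfected U87-MG glioma cells carrying a GRP78-based luciferase sensor; 16 h compound incubation. Luminescence end-point read 10 min after Bright-Glo addition at room temperature.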
# 12-LOX inh – ALOX12 (human) lipoxygenase inhibition; purified 12hLO, xylenol orange hydroperoxide absorbance; actives 1.1% (n = 580,000); Potency, µM (doses to about 108 µM), usual class: inhibitors; P18054
# Target sequence (P18054 whole entry, looked up): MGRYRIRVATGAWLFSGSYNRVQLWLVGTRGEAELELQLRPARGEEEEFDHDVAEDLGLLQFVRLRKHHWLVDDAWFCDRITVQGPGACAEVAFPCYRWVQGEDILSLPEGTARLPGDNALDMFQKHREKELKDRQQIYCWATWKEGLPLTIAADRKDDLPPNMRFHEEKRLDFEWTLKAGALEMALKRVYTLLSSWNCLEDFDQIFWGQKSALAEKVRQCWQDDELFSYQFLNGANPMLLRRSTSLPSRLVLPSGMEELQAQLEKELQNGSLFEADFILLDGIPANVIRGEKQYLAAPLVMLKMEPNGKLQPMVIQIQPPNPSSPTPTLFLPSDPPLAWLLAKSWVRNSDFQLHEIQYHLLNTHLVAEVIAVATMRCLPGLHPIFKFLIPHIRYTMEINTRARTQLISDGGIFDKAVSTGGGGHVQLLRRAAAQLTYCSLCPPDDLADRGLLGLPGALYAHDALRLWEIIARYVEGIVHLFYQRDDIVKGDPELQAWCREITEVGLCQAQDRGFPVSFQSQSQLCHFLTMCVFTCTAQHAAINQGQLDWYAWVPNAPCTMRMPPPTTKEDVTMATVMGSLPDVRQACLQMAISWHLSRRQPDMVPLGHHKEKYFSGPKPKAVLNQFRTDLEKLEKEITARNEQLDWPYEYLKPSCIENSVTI
#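 Purified human 12hLO (150 nM final) in 25 mM Hepes, 0.01% Triton X-100, pH 7.0 was preincubated 15 min at room temperature with compound. Then 40 uM arachidonic acid was added, 30 min. Hydroperoxide was read by Fe-XO absorbance ratio 573/405 nm.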
# Apoferritin bind – candidate novel general anesthetic via apoferritin binding. P02791. apoferritin/1-aminoanthracene competitive binding, fluorescence. Potency, µM (titrated, usually from 77.5 µM), hits mostly inhibitors. actives 0.074% (n = 350,000). AID 485281; further: nearly all actives have a fitted effect of over 20% in size
#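 Apoferritin-based anesthetic binding model; compound displacement of fluorescent 1-AMA measured as endpoint fluorescence after 10 minutes at room temperature, scaled to free-ligand and complex controls.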
# BCR signal inh – inhibitors of chronic active B-cell receptor signaling | ABC-DLBCL IkBa-CBG/CBR reporter, luminescence ratio, 4 h | AID 493014 | actives 0.05% (n = 340,000) | Potency, µM (series often up to 46.1 µM), actives largely listed as inhibitors; active means well fitted inhibition curve with a large enough effect in the signal ratio, with a control signal flat, not every such curve was filed as active; inconclusive means small, poorly fitted or top-dose-only effect, or effect the other way, or a change in a side signal; the % refers to the signal ratio
#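 Doxycycline induced both beetle luciferases in TMD8 lymphoma cells; IKK-driven degradation limits the IkappaBalpha-fused green signal, while red luminescence normalises for cell number and nonspecific effects. Compounds tested up to 46 uM, 4 hrs.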
# Numbers stand for hits; – = inactive; ? = inconclusive; · = no result shown; ! = a repeat was not active; [ ] = remark or other dose. Most compounds without a hit are left out; they make up all but 1.1% or so of the library. Unless noted, the call rests on the fitted dose curve; in most records, active means well fitted curve in the direction sought with a large enough effect; inconclusive means small, poorly fitted or top-dose-only effect, or another doubt; inactive means no such curve, though single readings can be large; an effect the other way counts as inactive or inconclusive.
SMILES,Glioma ERSR ind,12-LOX inh,Apoferritin bind,BCR signal inh
CCCCCCCCCCOC(=O)C[N+](C)(C)Cc1ccccc1,·,45µM,·,·
Clc1ccc(CNC[C@H]2Cn3c(-c4ccccc4)cnc3CO2)cc1,·,25.1µM,·,·
CC(C)(C)c1cc(/C=C/C(=O)O)cc(C(C)(C)C)c1O,·,8.9µM,·,·
CC(C)N1C(=O)[C@@H]2[C@@H](CCN2C(=O)CC(C)(C)CC(=O)O)N(Cc2cccc(F)c2)C1=O,·,–,·,·
CSc1cccc(NC(=O)CSc2ccc(Cl)cc2)c1,–,?,–,–
COc1cc(C(=O)Nc2ccc3oc(=O)ccc3c2)ccc1C,·,–,·,·
O=C(O)c1cc(N2N=C(C(F)(F)F)/C(=C/C=C/c3ccco3)C2=O)ccc1Cl,–,5.6µM,–,?
COc1ccc(C2c3sc(=O)[nH]c3SC3C4CCC(C4)C23)cc1OC (configuration not stated),–,–,–,–
O=C(O)c1ccccc1-c1c2cc(I)c(=O)c(I)c-2oc2c(I)c(O)c(I)cc12,–,35.5µM!,–,·
Cc1cc(C)n(CCc2nc(-c3ccc(-c4ccccc4)cc3)cs2)n1,–,?,–,?
COc1ccc(S(=O)Cc2ccc(C(=O)NCc3cccc(OC)c3OC)o2)cc1 (configuration not stated),·,–,·,·
Cc1cc(C)c2c(=O)n(CC(=O)Nc3ccc(Cl)cc3)sc2n1,–,1.26µM,–,?
CNC[C@H](O)c1ccc(O)c(O)c1,–,1.4µM!,–,–
COc1cc(-c2cc(C(=O)Nc3cccc(C(C)=O)c3)c3ccccc3n2)cc(OC)c1OC,–,–,–,–
CSc1cccc(NC(=S)NCCSc2ccc(Cl)cc2)c1,·,35.5µM,·,·
Cc1cccc(OCc2nnc(SCC(=O)Nc3ccc(C)cc3C)o2)c1,–,35µM,–,·
S=c1[nH]nc(COc2ccccc2)n1Cc1ccccc1,–,?,–,–
O=c1[nH]c(NNC(=S)NCc2ccccc2)nc2c1C1(CCCCC1)Cc1ccccc1-2,–,35µM,–,?
CCNC(=S)NNC(=O)c1cc(-c2ccc(OC)cc2)nc2ccccc12,–,?,–,?
C=CCc1cccc(C=Nc2c[nH]c(=O)[nH]c2=O)c1O,–,–,–,–
Cc1ccsc1/C=C/C1=Cc2c(sc(NC(=O)CSc3n[nH]c(N)n3)c2C#N)C(C)(C)C1,–,?,?,–
CCOC(=O)C1CCCN(C(=O)c2cc(-c3ccco3)nc3ccccc23)C1 (configuration not stated),–,8.9µM,·,–
Fc1ccc(-c2cnc3n2C[C@H](CNCc2ccc4c(c2)OCO4)OC3)cc1,·,22.4µM,·,·
CC(C)c1ccc(OC(=O)c2cc(-c3ccccc3)on2)cc1,–,–,14µM,·
Cc1cc(Cl)c(C)c(S(=O)(=O)N2CCCC2c2nnc3ccccn23)c1Cl (configuration not stated),·,–,·,·
SMILES,Glioma ERSR ind,12-LOX inh,Apoferritin bind,BCR signal inh
COc1ccc2nc(C[C@@H]3C[C@@H](C(C)C)[C@H](CNCc4ccccn4)C=C3C)[nH]c2c1,·,–,·,·
O=C(COC(=O)c1cc(-c2ccco2)nc2ccccc12)NCc1ccccc1,–,10µM,–,?
O=C(Cc1ccc(Br)cc1)NC1CCN(C2CC2)C1 (configuration not stated),·,–,·,·
CCNC(=O)c1ccc(CN(c2ccccc2)S(C)(=O)=O)cc1,·,–,·,·
CCCSc1nnc(Sc2nnnn2-c2ccccc2)s1,–,–,?,9.2µM
OC(c1ccccc1)(c1ccccc1)C1CCN(C(=S)NCCc2ccccc2)CC1,–,40µM,–,–
Clc1ccc(-c2csc(NC3CC3)n2)cc1Cl,·,10µM,·,·
CN(C)S(=O)(=O)c1ccc2oc(SCCOc3ccccc3F)nc2c1,·,–,·,·
CCN(CC)S(=O)(=O)c1ccc(NS(=O)(=O)c2ccc3ccccc3c2)cc1,·,–,·,·
Cc1cccc(CNc2ncnc3ccc(-c4ccc5c(c4)OCCO5)cc23)c1,–,50µM,·,?
O=C(O)c1cc(F)cc(Br)c1,·,–,·,·
O=C1C(SCCO)=C(SCCO)C(=O)c2ccccc21,–,?,·,?
CCCC(C)Nc1oc(-c2ccc(Cl)cc2)nc1C#N (configuration not stated),·,–,·,·
Fc1ccc(N/N=C/C=C/c2ccccc2)c(F)c1,–,40µM,–,?
CC(N1CCOC1=O)S(=O)(=O)c1ccccc1 (configuration not stated),–,35.5µM,–,–
Cc1nc2ccc(NC(=O)CC3CC4CCC3C4)cc2s1 (configuration not stated),·,–,·,·
CCC(CO)NCc1sccc1C (configuration not stated),–,–,–,–
N#Cc1ccc(NCCNc2ncccn2)nc1,·,–,·,·
O=C(O)c1cccc(N/N=C/c2cc(Br)cc(Br)c2O)c1,–,45µM,–,–
CC(C)(C)NC(=O)Cn1cc(S(=O)(=O)Cc2ccc(F)cc2)c2ccccc21,–,–,–,·
CC(C)=CCC/C(C)=C/CNCC(O)CN1CCOCC1 (configuration not stated),·,0.63µM,·,·
CC(C)(C)c1ccc(C(=O)Nc2nc3c(s2)C[C@@H]2[C@](C)(CO)[C@H](O)CC[C@@]2(C)[C@@H]3CC(=O)N2CCOCC2)cc1,·,–,·,·
O=C(O)C(=Cc1ccccc1Cl)c1ccccc1,–,·,·,·
Cc1cccc(NC(=O)c2cc(-c3ccc(C)o3)nc3ccccc23)c1,·,10µM,·,·
O=C(NC1CC1)c1ccc(NC(=O)c2cc(-c3ccco3)nc3ccccc23)cc1,·,10µM,·,·
SMILES,Glioma ERSR ind,12-LOX inh,Apoferritin bind,BCR signal inh
COc1ccc(-c2cc(-c3ccccc3)nc3c2COc2ccccc2-3)cc1,–,–,–,·
COc1cccc(-n2c(SCc3cc(=O)oc4cc(O)c(O)cc34)nc3ccccc3c2=O)c1,–,7.1µM,–,?
Nc1nc(SCc2ccccc2)ns1,–,–,?,?
CCOC(=O)C1C(=O)C=C(/C=C/c2ccco2)CC1c1ccccc1 (configuration not stated),·,6.3µM,·,·
CCc1ncc2c(N3CC4CCC(C3)N4CC(F)(F)F)nc3ccccc3n12,·,–[6.33 µM],·,·
O=C(NC(=S)N1CCOCC1)c1ccc([N+](=O)[O-])cc1,–,–,–,23µM
Cc1nn(CCC(=O)NNC(=S)NCC(C)C)c(C)c1Br,–,–,–,16.4µM
CCc1ccc(CCC(=O)N2CCCC2)cc1,·,–,·,·
O=C(CSc1nc2nc[nH]c2c(=O)[nH]1)NCc1ccc(F)cc1,·,–,·,·
COc1ccc(F)cc1-c1ccc(COc2ccc3c(cnn3CCC(=O)O)c2)cc1,·,35.5µM,·,·
CC(NC(=S)NCCc1ccccc1)c1ccc(C(C)(C)C)cc1 (configuration not stated),·,40µM,·,·
O=C(Nc1ccc2nc(SCc3cccc4ccccc34)sc2c1)c1ccc(Cl)cc1,·,28µM,·,·
COc1ccc(C2=NNC(=O)C2(C)Br)cc1 (configuration not stated),–,45µM,·,·
CCOc1ccc(/C=C/c2nc(C#N)c(N3CCC(C(N)=O)CC3)o2)cc1,·,–,·,·
CC(=O)O[C@H]1C[C@@H]2CC[C@@]1(C)C2(C)C,·,–,·,·
COc1ccc2cnn(CC(=O)Nc3ccc(F)cc3F)c(=O)c2c1OC,·,–,·,·
O=C(O)C1(Nc2ccccc2)CCCC1,–,?,·,·
